12-LOX inh – blocks human arachidonate 12S-lipoxygenase; purified 12hLO, xylenol orange hydroperoxide absorbance; Potency, µM (highest dose often 108 µM), for the others: at the top dose activity change, negative = inhibition, most hits filed as inhibitors; P18054; 1.1% of 580,000 active
Target sequence (P18054 whole entry, looked up): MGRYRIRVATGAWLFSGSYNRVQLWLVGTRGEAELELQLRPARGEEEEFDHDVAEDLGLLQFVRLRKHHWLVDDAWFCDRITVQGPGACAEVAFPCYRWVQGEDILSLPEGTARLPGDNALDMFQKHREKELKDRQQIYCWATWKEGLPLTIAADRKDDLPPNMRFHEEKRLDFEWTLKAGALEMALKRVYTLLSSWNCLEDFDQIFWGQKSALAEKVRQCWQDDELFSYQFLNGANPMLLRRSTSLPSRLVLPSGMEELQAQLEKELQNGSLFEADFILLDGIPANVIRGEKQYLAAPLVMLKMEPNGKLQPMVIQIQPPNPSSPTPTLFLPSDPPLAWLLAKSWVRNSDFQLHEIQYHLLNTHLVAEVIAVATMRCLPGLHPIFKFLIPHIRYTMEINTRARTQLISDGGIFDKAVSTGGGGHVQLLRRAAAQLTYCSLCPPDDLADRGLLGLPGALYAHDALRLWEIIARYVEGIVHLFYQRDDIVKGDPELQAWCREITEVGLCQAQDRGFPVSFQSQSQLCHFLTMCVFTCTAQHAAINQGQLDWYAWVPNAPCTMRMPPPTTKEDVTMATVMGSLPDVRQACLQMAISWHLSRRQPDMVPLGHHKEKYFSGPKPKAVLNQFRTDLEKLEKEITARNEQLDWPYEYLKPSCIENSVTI
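Hydroperoxide product was detected by ferrous iron/xylenol orange as the 573 to 405 nm absorbance ratio. Arachidonic acid at 40 uM (final) was turned over for 30 min at room temperature by 150 nM human 12hLO, pH 7.0 Hepes buffer, after 15 min compound preincubation.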
RORg inh – blocks mouse ROR gamma transcriptional activity | P51450 | Drosophila S2 Gal4-RORgamma UAS-luciferase reporter, 20 h | Potency, µM (series often up to 53.6 µM), without a hit: at the highest dose activity change, negative = inhibition, hits mostly inhibitors | 5.4% of 310,000 active; note: nearly all actives have a fitted effect of over 60% in size
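Schneider cells (Drosophila), stable Gal4 DBD–ROR gamma + UAS-luc; 1 hr cmpd preincubation; Cu2+ induction 700 uM final; 20 hr ambient; luminescence.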
VP16 counter – inhibits Gal4-VP16 luciferase reporter, ROR gamma counter-screen; Drosophila S2 Gal4-VP16 UAS-luciferase, luminescence, 20 h; 3.5% of 310,000 active; Potency, µM (titrated, usually from 53.6 µM), for inactives: at the highest dose activity, negative = inhibition, usual class: inhibitors; AID 2546;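 note: Gal4-VP16 expression switched on by copper sulfate through the metallothionein promoter; nearly all actives have a fitted effect of over 50% in size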
TDP1 cell noCPT – qHTS for Inhibitors of human tyrosyl-DNA phosphodiesterase 1 (TDP1): qHTS in cells in absence of CPT; DT40 Tdp1-/- hTDP1 cells, no CPT, ATP luminescence, 48 h; Potency, µM (series often up to 46.2 µM), for the others: at the highest dose activity change, negative = growth inhibition, hits mostly inhibitors; 15% of 420,000 active; note: nearly all actives have a fitted effect of over 55% in size
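DT40 Tdp1-/-;hTDP1 cells, no CPT (DMSO vehicle only), 400 cells/well; compounds pin-transferred; ≥48 hr, 37 °C; CellTiter-Glo 30 min RT dark, luminescence read.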
TDP1 cell CPT – growth inhibition of DT40 Tdp1-/-;hTDP1 cells with camptothecin (screen for TDP1 inhibitors); chicken DT40 Tdp1-/-;hTDP1 cells + 20 nM CPT, ATP luminescence, 48 h; Potency, µM (doses to about 46.2 µM), for the others: at the highest dose activity change, negative = growth inhibition, usual class: inhibitors; 12% of 420,000 active; AID 686979; note: nearly all actives have a fitted effect of over 55% in size
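Chicken DT40 Tdp1-/- cells complemented with human TDP1, 400 cells/well, exposed to compounds plus 20 nM camptothecin for at least 48 h at 37 C; viability read as ATP content by CellTiter-Glo luminescence.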
ELG1 repair inh – blocks ELG1-dependent DNA repair in HEK293T cells. HEK293T ELG1-luciferase reporter, luminescence, 16 h; DNA damage induced by 5-fluorouridine. Potency, µM (top dose mostly 46.1 µM), for the others: at the highest dose activity change, negative = inhibition, actives largely listed as inhibitors. 2.3% of 330,000 active. AID 504467; note: nearly all actives have a fitted effect of over 55% in size
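Overnight (16 hr) co-exposure of 2,000 cells/well to 5-fluorouridine and compound at 37 °C preceded detection. Luciferase was quantified via ONE-Glo luminescence; loss of signal denotes inhibition.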
* hit, by the source's call; ? = inconclusive; . = no result shown; [ ] = remark or other dose. Compounds with a hit are over-represented: about 15% of the library has one in this group of screens. Calls come from the whole dose curve; as a rule, active = well fitted curve in the direction sought with a large enough effect; inconclusive = small, poorly fitted or top-dose-only effect, or another doubt; inactive = no such curve, though single readings can be large; an effect the other way counts as inactive or inconclusive. % is set by controls: 0 for no effect and ±100 for the full control effect; potency is the fitted concentration of half-maximal effect.

SMILES	12-LOX inh	RORg inh	VP16 counter	TDP1 cell noCPT	TDP1 cell CPT	ELG1 repair inh
COCCNC(=O)CSc1ccc(Cl)cc1	6%	35%	17%	-15%	16%	-3%
CC1(NC(=O)N2CCCCC2)CCS(=O)(=O)C1 (configuration not stated)	0%	0%[10 µM]	2%	-5%	-12%	4%
CCOC(=O)C1C(=O)C=C(/C=C/c2ccccc2)CC1c1ccc(Cl)cc1 (configuration not stated)	29%	2%	-8%	?	29µM*	7%
CC(C)c1ccccc1OCC(=O)NC1CCc2ccccc21 (configuration not stated)	-11%	.	.	.	.	.
CCc1ccc(NC(=O)c2ccc(CNS(=O)(=O)c3ccc4c(c3)C(C)(C)C(=O)N4C)cc2)cc1	-3%	.	.	4.1µM*	?	.
CC1(C(=O)Nc2cccc3ncccc23)CCN1C(=O)Cc1ccc(-c2ccccc2)cc1 (configuration not stated)	?	.	.	16µM*	23µM*	.
CCCOc1ccc(-c2nnn(CC(=O)c3ccc4c(c3)OCCO4)n2)cc1	2%	?	-4%	-16%	-7%	?
CCCN1C(=O)c2ccccc2NC1c1ccc(Cl)c(Cl)c1 (configuration not stated)	?	-39%	-1%	?	?	2%
Cc1ccc(-c2cc(C(=O)N/N=C/C(Br)=C/c3ccccc3)n[nH]2)o1	-10%	?	-12%	10µM*	12µM*	-27%
CC1CCN(c2ccc(NC(=O)c3ccc(Br)o3)cc2)CC1	0%	-21%	-4%	-4%	3%	?
Cc1nn(-c2ccccc2)c2[nH]c(=O)c(CNCc3ccc4c(c3)OCO4)cc12	-2%	1%	-9%	15µM*	18µM*	-14%
CN(C)C1=NCCN1CCCC1CCCC1	3%	.	.	12µM*	?	1%
CSc1nsc(NC(=O)Cc2ccccc2)n1	-6%	?	7.1µM*	?	?	?
O=C(O)[C@@H]1CN(S(=O)(=O)C2CC2)C[C@H]1c1ccccn1	-11%	.	.	.	.	.
COc1c(OC2OC(C(=O)O)C(O)C(O)C2O)cc(O)c2c(=O)cc(-c3ccccc3)oc12 (configuration not stated)	-20%	-7%	-8%	6%	5%	16%
COc1cccc(-c2ccc(=O)n(CC(=O)Nc3cc(Cl)c(OC)cc3OC)n2)c1	20%	.	.	.	.	.
Cc1ccc(NC2=C(NCCO)C(=O)c3ccccc3C2=O)cc1	?	14%	14%	?	13µM*	-1%
CN1C(=O)/C(=N/OC(=O)c2ccccc2)c2ccccc21	0%	10%	-6%	12µM*	7.3µM*	?
C/C=C/c1ccc(Oc2nnnn2-c2ccc(C(N)=O)cc2)c(OC)c1	-14%	5%	-5%	21µM*	15µM*	-8%
COc1cc(OC)c(N(C)C(=O)CSc2c3c(nc4ccc(Cl)cc24)CCCC3)cc1Cl	-6%	.	.	?	18µM*	.
CCOC(=O)C1CCCN(C(=O)Cn2nc(Cc3cccnc3)c3ccccc3c2=O)C1 (configuration not stated)	55%	-3%	3%	11%	8%	0%
CCCN1CCC(N2CCN(c3cccc(C(F)(F)F)c3)CC2)CC1	-12%	18%	1%	21µM*	23µM*	-1%
COc1ccc(-n2nc(C3CCN(C(=O)Cc4ccccn4)CC3)[nH]c2=O)cc1	69%	.	.	.	.	.
Cc1cc(C(F)(F)F)nc(Nc2nc(C)c3ccccc3n2)n1	0%[57.4 µM]	6.3µM*	?	9%	-13%	2%
COc1cccc(-c2nnc(NC(=O)c3cccc(F)c3)o2)c1	?	0.32µM*	0.79µM*	3.3µM*	3.3µM*	12%
SMILES	12-LOX inh	RORg inh	VP16 counter	TDP1 cell noCPT	TDP1 cell CPT	ELG1 repair inh
CN(C)C(=O)/C(=C\c1ccc(-c2cccc([N+](=O)[O-])c2)o1)NC(=O)c1ccccc1	2%	20%	-9%	16µM*	15µM*	21µM*
Cc1ccc(-c2cc(C(=O)N/N=C/c3ccccc3O)n[nH]2)o1	-20%	?	?	5.2µM*	5.2µM*	19%
CCN(CC)S(=O)(=O)c1ccc(NC2c3ccccc3C(=O)N2Cc2ccco2)cc1 (configuration not stated)	?	?	7%	12µM*	21µM*	?
COc1ccccc1Nc1nn2c(=O)c3ccc(C(=O)N4CCCCC4)cc3nc2s1	-24%	44%	-3%	16µM*	13µM*	-8%
CC(=O)Nc1ccc(C(=O)N2CCCCC2c2cc(C(=O)Nc3ccccc3)no2)cc1 (configuration not stated)	11%	.	.	-16%	-27%	.
COc1ccc(NC(=O)Nc2ccc(C)n(CC(=O)NCC(C)C)c2=O)cc1	25%	.	.	.	.	.
O=C(CSc1nc(-c2ccccc2F)nc2cc(=O)[nH]n12)N1CCCc2ccccc21	-58%	.	.	.	.	.
CCOC(=O)C1(Cc2ccccc2C(F)(F)F)CCN(Cc2ccc(COC)o2)CC1	-9%	-39%	-11%	8.2µM*	9.2µM*	?
CS(=O)(=O)c1ccc(C2=C(c3ccccc3)C(=O)OC2)cc1	-1%	-4%	0%	-8%	-12%	.
CCOC(=O)Cc1csc(NC(=O)c2ccncc2)n1	0%	15%	-10%	?	?	-3%
O=C(NCCc1ccccc1)N1CCC(N2C(=O)C3(CCCCC3)C2c2ccncc2)CC1 (configuration not stated)	41%	.	.	.	.	.
O=C1NC(=O)/C(=C/c2ccccc2OCc2ccccc2)S1	-17%	?	?	-8%	-4%	-4%
O=c1c2ccccc2nc(COc2ccccc2)n1/N=C/c1ccc(O)c(O)c1	3.5µM*	0%	5%	10µM*	15µM*	?
Nc1c(Cl)cc(C2=NCCn3nc4cc(C(F)(F)F)ccc4c32)cc1Cl	-28%	.	.	21µM*	21µM*	?
O=C(CCc1nc2ccccc2c(=O)[nH]1)Nc1ccc(Cl)c(Cl)c1	?	26%	16%	?	-23%	-4%
Cc1ccc(C(=O)N/C(=C\c2ccc(-c3cccc([N+](=O)[O-])c3)o2)C(=O)NCCCN2CCOCC2)cc1	16%	-21%	-13%	?	?	-12%
C[C@H]1CN([C@@H](C)CO)C(=O)Cc2cc(NC(=O)Nc3ccccc3)ccc2O[C@H]1CN(C)Cc1ccccc1	?	.	.	21µM*	21µM*	.

Source: PubChem BioAssay
